From PubChem
The list is not random: actives were taken first. Their share in the collection is about 7.8%.
HCV inh: inhibitors of hepatitis C virus infection. Huh7.5.1 HCVcc-Cre infection, luciferase reporter, 44 h. Potency, µM (top dose mostly 41.8 µM), for the others: at the highest dose activity change, negative = inhibition, actives largely listed as inhibitors. hit rate 3.4% among 340,000; active = well fitted inhibition curve with a large enough effect; inconclusive = small, poorly fitted or top-dose-only effect, or another doubt; inactive = no such curve, though single readings can be large or run the other way; also: potency is read from the fitted curve at half-maximal effect
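After 44 h co-culture of compound, cells and HCVcc-Cre (~0.5 moi), substrate is added for 15 min at room temperature and luciferase measured over 15 sec. Cells were seeded at 1,000/well and pre-cultured 4 h.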
Vaccinia mCherry: inhibitors of vaccinia virus infection (mCherry reporter signal) | Vaccinia virus mCherry reporter infection, fluorescence | Potency, µM (doses to about 36.5 µM), without a hit: at the highest dose activity change, negative = inhibition, most hits filed as inhibitors | hit rate 0.63% among 310,000 | AID 720579; calls by dose curve; tested in A549 cells; also: potency is read from the fitted curve at half-maximal effect; nearly all actives have a fitted effect of over 35% in size
HCMV antiviral: inhibitors of human cytomegalovirus. HFF cells, HCMV-luciferase reporter, 72 h; hits give low values. activity change, negative = inhibition, % at 57.5 µM. hit rate 4.5% among 410,000. AID 1259415; in the data active = activity change below about -60%; inconclusive = no clear call, values can overlap the other calls; inactive = above about -39%
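Screen run at 2 compound doses on HFFs infected with reporter HCMV, MOI 1 PFU/cell. Luciferase activity from cell lysates at 72 h post infection gave inhibition relative to buffer-only and Salinomycin wells.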
Lassa entry inh: Lassa virus entry inhibition. Potency, µM (series often up to 37.9 µM), without a hit: at the top dose activity change, negative = inhibition, actives largely listed as inhibitors. Lassa virus pseudotype entry inhibition, cell reporter. hit rate 1.2% among 300,000; calls by dose curve; tested in HEK293 cells; also: potency is read from the fitted curve at half-maximal effect; nearly all actives have a fitted effect of over 50% in size
VACV Venus inh: vaccinia inhibition (Venus reporter); Vaccinia virus Venus reporter expression, fluorescence; Potency, µM (series often up to 36.5 µM), inactives show top-dose activity change, negative = inhibition, most hits filed as inhibitors; hit rate 0.46% among 330,000; calls by dose curve; tested in A549 cells; also: potency is read from the fitted curve at half-maximal effect; nearly all actives have a fitted effect of over 30% in size
Marburg entry inh: inhibitors of Marburg virus binding or cell entry; Marburg virus pseudotyped entry inhibition, cell reporter; Potency, µM (highest dose often 37.8 µM), for inactives: at the top dose activity change, negative = inhibition, hits mostly inhibitors; hit rate 1.8% among 300,000; AID 540276; calls by dose curve; tested in HEK293 cells; also: potency is read from the fitted curve at half-maximal effect
Active calls of the source: *; i = inactive; ? = inconclusive; . = not tested or not shown; [ ] = dose if it differs, or a comment. % is scaled to controls: 0 for no effect and ±100 for the full control effect.

SMILES	HCV inh	Vaccinia mCherry	HCMV antiviral	Lassa entry inh	VACV Venus inh	Marburg entry inh
CN1CCN(CC(O)(c2ccc(Cl)cc2)c2ccc(Cl)cc2)CC1	3.2µM*	-18%	?	-13%	-16%	?
N#Cc1ccc(CSc2nnc(-c3c[nH]c4ccccc34)n2-c2ccccc2)cc1	?	?	-64*	?	?	2.5µM*
COc1ccc(N2CCN(c3nc(-c4cccs4)nc4ccccc34)CC2)cc1	11µM*	-27%	?	2%	-10%	?
COc1ccc(-n2c(-c3ccc(Cl)cc3)c[n+]3c2CCc2ccccc2-3)cc1	-4%	-22%	-99*	?	-13%	11µM*
Cc1ccc2c(Cl)cc(Cl)c(OCC(=O)Nc3cc(S(=O)(=O)N(C)C)ccc3C)c2n1	2.5µM*	-19%	-28	?	-28%	4µM*
Cc1cc(C)c(NS(=O)(=O)c2ccc(-c3cnc(C4CC4)o3)cc2)c(C)c1	.	-29%	-92*	?	-30%	.
CC(=O)NCc1cc(-c2nn(C)c(=O)c3ccccc23)ccc1C	5%	-9%	133	-3%	-7%	10%
Cc1ccc(C)c(CN2CCC(CNC(=O)Nc3ccc(Cl)cc3)CC2)c1	-6%	i	-23	-6%[46.1 µM]	-13%	?
COc1cc(/C=N\Nc2nncn2N)ccc1OC(C)=O	22%	16µM*	-8	?	20µM*	?
Cc1ccc(C(=O)NCCc2c[nH]c3ccccc23)c(C)c1	?	-23%	174	11µM*	-1%	?
O=C(Nc1sc2c(c1C(=O)NC1CCCCC1)CCC2)c1ccco1	?	.	-1	-16%	.	0%
COc1ccc(C2CC(c3ccc(Br)cc3)=NN2C(=O)CN2CCCC2)cc1 (centres undefined)	10µM*	-8%[7.34 µM]	-16	?	-10%[7.34 µM]	?
CCN(CC)S(=O)(=O)c1cc(NC(=O)C(=O)c2c(-c3ccccc3)cc3ccccn23)ccc1C	13µM*	.	-97*	?	.	?
O=C(c1ccc(Cl)c([N+](=O)[O-])c1)N(Cc1ccc(Cl)cc1)C1CCS(=O)(=O)C1 (centres undefined)	?	-6%	-60*	-12%	-1%	?
O=C(O)c1cccc(NC(=O)c2cc3cc(Br)cc(Br)c3oc2=O)c1	.	-1%	6	26%[46.1 µM]	-6%	.
O=C(NN=Cc1ccccc1)NN=Cc1ccccc1	-4%	-9%	43	-9%[46.1 µM]	5%	?
Cn1cc(-c2cc3n(n2)CCC(=O)N3CC(=O)NCc2ccccc2)c2ccccc21	.	i	27	9%[46.1 µM]	-5%	.
Cc1sc2ncnc(NCCc3ccc(S(N)(=O)=O)cc3)c2c1C	1µM*	-9%[1.46 µM]	-76*	?	?	?
Cc1cccc(N(C(=O)CNC(=O)c2ccco2)C(C(=O)NC2CCCCC2)c2cccnc2)c1 (centres undefined)	22%	-5%	-16	-22%	-7%	25%[46.1 µM]
COc1ccc(OC)c(C(=O)CCCC(=O)c2cc(OC)ccc2OC)c1	?	.	-61*	.	.	.
CC1CC(C)C(=O)[C@H](C(O)CC2CC(=O)NC(=O)C2)C1 (some centres undefined)	.	2µM*	.	.	0.89µM*	.
O=C(c1cc(-c2ccccc2Cl)nc2ccc(Br)cc12)N1CCN(c2ccccn2)CC1	-4%	-16%	-90*	?	-13%	?
CCOc1ccccc1NC(=O)c1oc2ccccc2c1NC(=O)C1CCCO1 (centres undefined)	?	-10%	-7	?	0%	?
COc1cc(OC)c(NC(=O)CCc2nc(C3=CCN(Cc4cccc(Cl)c4)CC3)no2)cc1Cl	.	-18%	-6	-22%[46.1 µM]	-14%	.
O=C(Nc1ccccc1Br)C1CCN(S(=O)(=O)c2cccs2)CC1	4%	-22%	-75*	3%	-12%	?
SMILES	HCV inh	Vaccinia mCherry	HCMV antiviral	Lassa entry inh	VACV Venus inh	Marburg entry inh
O=C1CSC2(C(=O)N(Cc3c(F)cccc3Cl)c3ccccc32)N1c1ccc(F)c(F)c1 (centres undefined)	.	3%	-5	-24%[46.1 µM]	-5%	.
CCOc1ccc(NC(=O)C(=O)NCCc2ccccc2)cc1	.	-12%	4	-8%[46.1 µM]	-3%	.
CCOC(=O)c1c(NC(=O)c2cc(-c3ccccc3)on2)sc2c1CCCC2	.	5%	4	-1%[46.1 µM]	-2%	.
Cc1onc(-c2ccc(Cl)cc2)c1-c1ccnn1S(=O)(=O)c1cccc(C(F)(F)F)c1	?	-13%[7.34 µM]	-36	-27%	-4%[7.34 µM]	10µM*
O=C(NCc1ccc2c(c1)OCO2)c1nc(S(=O)(=O)Cc2ccccc2F)ncc1Cl	1%	.	-80*	.	.	.
CN(C)c1cc(Nc2ccc(O)cc2)c([N+](=O)[O-])c2nonc12	7%	-7%	?	.	6%	.
CCc1ccc(CNC(=O)c2c(C)oc3ncnc(N4CCOCC4)c23)cc1	.	-11%	-61*	23%[46.1 µM]	-16%	.
CC1(C)CCN2CCC(C)(C)c3c(O)ccc1c32	-24%	.	-91*	.	.	.
Cc1cc(Cl)ccc1C(=O)C1CCCN(C2CCSCC2)C1 (centres undefined)	2%	?	?	?	-17%	10µM*
O=C(CCl)N(CCc1ccccc1)CCc1ccccc1	?	i	-100*	?	-10%	?
Nc1nc(SCC(=O)Nc2cccc(C(F)(F)F)c2)n[nH]1	.	i	5	12%[46.1 µM]	0%	-1%[46.1 µM]
CC(=O)Nc1ccc2c(=O)n(-c3ccccc3)sc2c1	.	i	-75*	.	-1%	.
COc1ccc(-c2nc3c(c(SCC(=O)N4CCCCC4)n2)Cc2c(CO)cnc(C)c2O3)cc1	.	i	-16	5%[46.1 µM]	-8%	.
Nc1nccc(-c2c(-c3ccc(F)cc3)nn3cc(C(F)(F)F)ccc23)n1	.	.	.	19%	.	.
Nc1ccc(-c2nnn(Cc3ccccc3F)n2)cc1	-14%	-12%	2	-16%	-3%	28%
COc1ccccc1OCCOCCOc1ccc(C)cc1[N+](=O)[O-]	-21%	-8%	6	-6%	-21%	11%
CCN1CCCc2cc(CN(CCN3CCOCC3)C(=S)Nc3cccc(C)c3)ccc21	-38%	?	-65*	?	-12%	?
C[C@]12c3[nH]c4cc(-c5ccco5)ccc4c3CCN1C(=O)[C@@H](CC(=O)NCc1cccc(C(F)(F)F)c1)C[C@@H]2C(=O)N1CCCCC1	?	11µM*	-34	.	?	.
CCOc1ccc(C(=O)OCC(=O)Nc2cc(S(=O)(=O)N3CCOCC3)ccc2N2CCOCC2)cc1	10%	.	0	.	.	.
CCOc1ccc(C=Nc2ccc(/C=C/c3ccnc4ccccc34)cc2)cc1OCC	.	20%	.	.	-9%	.
O=C(Cn1nnc(-c2ccccc2)n1)N/N=C/c1cc([N+](=O)[O-])ccc1O	?	-5%	-73*	3%	5%	3%
CCc1noc(C)c1C(=O)N1CCOc2ccc(CN3CCN(c4ccccn4)CC3)cc2C1	.	-11%	.	.	-8%	.
